Reference: PubChem BioAssay (NCI)
This is part of a sample that, as a whole, favours compounds with a hit. Of some 79,000 tested, about 15% had one in any assay. A number with no mark means an inactive call. The source made the active and inactive calls. Cut-off read from the data, not from the text of the source: active = growth inhibition above about 70%; inactive = the rest.

Tests used:
[1] = NCI Yeast Anticancer Drug Screen. Data for the rad50 strain (AID 155);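 note: 0% = growth of vehicle-only cultures of the same strain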; conditions: S. cerevisiae rad50 strain growth inhibition, stronger effect = higher value
Procedure, shortened: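 Inhibition values express reduced yeast growth in compound-treated cultures relative to vehicle-treated controls.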

[2] = NCI Yeast Anticancer Drug Screen. Data for the mec2-1 strain (AID 157); conditions: S. cerevisiae mec2-1 strain, stronger effect = higher value
Procedure, shortened: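 Readout is yeast growth inhibition, normalised to vehicle-treated controls, in the mec2-1 strain exposed to compound.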

[3] = NCI Yeast Anticancer Drug Screen. Data for the sgs1 mgt1 strain (AID 161);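 note: 0% = growth of cultures given vehicle only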; conditions: S. cerevisiae sgs1 mgt1 strain, stronger effect = higher value
Procedure, shortened: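 Percent growth inhibition was derived by comparing compound-exposed mutant yeast with vehicle-exposed cultures. The strain carries alterations in DNA damage repair.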

[4] = NCI Yeast Anticancer Drug Screen. Data for the cln2 rad14 strain (AID 165);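 note: 0% = growth equal to vehicle treated cultures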; conditions: S. cerevisiae cln2 rad14 strain, stronger effect = higher value
Procedure, shortened: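 Relative to vehicle controls, growth inhibition of compound-treated cln2 rad14 yeast was recorded.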

[5] = NCI Yeast Anticancer Drug Screen. Data for the bub3 strain (AID 167); conditions: S. cerevisiae bub3 mutant strain, stronger effect = higher value
Procedure, shortened: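 Steps: expose the mutant yeast strain to compound; grow alongside vehicle-treated cultures; measure growth; express inhibition against the vehicle cultures.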

[6] = NCI Yeast Anticancer Drug Screen. Data for the mlh1 rad18 strain (AID 175); conditions: S. cerevisiae mlh1 rad18 strain growth inhibition, stronger effect = higher value
Procedure, shortened: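 Test agents were incubated with a yeast strain of defined genotype (DNA damage repair defect). Inhibition of growth was derived by comparison with vehicle-exposed cultures.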

[7] = at 5.0 µM (retest, dose inferred, filed as 0.5)
[8] = at 50.0 µM (retest, dose inferred, filed as 5.0)

Structure (SMILES) | growth inhibition [1, 7] | growth inhibition [1, 8] | growth inhibition ([1]; at 50.0 µM) | growth inhibition [2, 7] | growth inhibition [2, 8] | growth inhibition ([2]; at 50.0 µM) | growth inhibition [3, 7] | growth inhibition [3, 8] | growth inhibition ([3]; at 50.0 µM) | growth inhibition [4, 7] | growth inhibition [4, 8] | growth inhibition ([4]; at 50.0 µM) | growth inhibition [5, 7] | growth inhibition [5, 8] | growth inhibition ([5]; at 50.0 µM) | growth inhibition [6, 7] | growth inhibition [6, 8] | growth inhibition ([6]; at 50.0 µM)
CC(=O)OC1CCC2(C)C(CCC3C2CCC2(C)C4CCC32OC(=O)C4CC(=O)O)C1 (configuration not stated) | 3% | 36% | 86.6% (active) | -32% | 48% | 89.5% (active) | -12% | 13% | 89.5% (active) | 7% | 49% | 90.5% (active) | -2% | 49% | 73% (active) | 10% | 65% | 93.5% (active)
O=C(Nc1ccccc1Cl)c1ccc(Cl)c(Cl)c1 | 4% | 0% | -0.85% | 4% | 2% | 1% | 1% | 1% | 10.2% | 2% | -2% | 29.6% | 1% | -3% | 2.2% | -1% | 1% | -18.2%
C=CCCCCCCCCC(=O)OCC=C | 0% | 4% | -2.1% | 6% | 3% | -18.1% | 4% | 9% | 16.4% | 0% | 0% | 26.6% | -3% | -4% | 10.9% | -2% | -1% | 9.2%
C#CCNC(C)(C)C | 1% | 4% | 98.5% (active) | -5% | 1% | 99.4% (active) | -2% | -3% | 86% (active) | -3% | 2% | 98.7% (active) | 3% | -2% | 99.7% (active) | -1% | 1% | 99.1% (active)
Clc1ccccc1N1CCN(c2c3c(nc4ccccc24)CCCCC3)CC1 | -4% | 89% (active) | 93.3% (active) | 11% | 96% (active) | 95.8% (active) | 38% | 96% (active) | 94% (active) | -13% | 91% (active) | 94.2% (active) | -10% | 92% (active) | 93.2% (active) | 42% | 94% (active) | 95.6% (active)
CC(C)c1cccc(O)c1O | 7% | 1% | 87.2% (active) | -7% | 14% | 89.4% (active) | 9% | 13% | 82.3% (active) | 23% | 38% | 86.3% (active) | -1% | 45% | 89.5% (active) | -1% | 4% | 86.9% (active)
COc1ccccc1/C=C1\C=Cc2ccccc21 | -3% | 6% | 31.9% | 0% | -1% | 49.5% | -4% | 8% | 44.2% | -1% | -14% | 26.2% | 3% | -1% | 78% (active) | -3% | 7% | 70.4% (active)
CC(=O)OC(C)(C)N=Nc1ccc(Br)cc1 | 86% (active) | 99% (active) | 97.9% (active) | 31% | 99% (active) | 98.1% (active) | 60% | 97% (active) | 98.2% (active) | 51% | 94% (active) | 97.3% (active) | 78% (active) | 99% (active) | 97.2% (active) | 63% | 99% (active) | 98.2% (active)
COc1ccc(C2C3CCCC(C(c4ccc(OC)cc4)N2C)C32NC(=O)NC2=O)cc1 (configuration not stated) | 63% | 98% (active) | 97.2% (active) | 25% | 98% (active) | 98% (active) | 23% | 98% (active) | 97.8% (active) | 2% | 97% (active) | 97.2% (active) | 3% | 97% (active) | 97.8% (active) | 29% | 95% (active) | 97.6% (active)
